YopH PTP inh – blocks Yersinia enterocolitica YopH tyrosine phosphatase; fluorescence Ex485/Em525; inhibition, % (no concentration beside the values); 0.16% of 140,000 active; in the data active = inhibition above about 50%
RmlC RmlD mix – mixture blocks RmlC and RmlD coupled enzyme activity; RmlC/RmlD coupled enzyme inhibition, 384-well mixture HTS; inhibition, % at 5.5 µM; 0.39% of 110,000 active; AID 1532; in the data active = inhibition above about 30%, passing the limit was not always enough
RmlCD artifact – counter-screen for RmlC/RmlD inhibitors: fluorescence artifact. AID 1696. RmlC/RmlD assay fluorescence artifact counter-screen. 96% of 360 active. shares compounds with RmlC RmlD mix. calls only; call rule not given here;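 also: compound alone with no enzyme and no substrates present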
An asterisk follows results filed as active; i = inactive; / = no result given; + = active, no number. Hits are enriched below; roughly 0.41% of the tested compounds scored in any of these assays.

SMILES	YopH PTP inh	RmlC RmlD mix	RmlCD artifact
COc1ccc(C(NC=O)c2cc(OC)c(OC)cc2Br)cc1OC (centres undefined)	-39	/	/
COc1ccc(NC(=S)Nc2ccc3nsnc3c2)cc1	-22	/	/
CCOC(=O)c1nn(-c2ccc(F)cc2)c2nc(CC(C)C)c(C#N)c(=O)n12	-20	51*	+
COc1ccc(OCCn2nnc(-c3ccc(Cl)cc3)n2)cc1	-14	/	/
CCOC(=O)C1=C(CSc2nc(-c3ccccc3)ccc2C#N)OC(N)=C(C#N)C1c1ccccc1 (centres undefined)	-6	30	/
CN(C)S(=O)(=O)c1ccc(S(=O)(=O)Nc2ccc3c(c2)oc2ccccc23)cc1	6	6	/
C=CCOC(=O)C1=C[C@H](c2coc3ccccc3c2=O)[C@@H](CCCO)[C@H](OCC)O1	/	-16	/
C#C[C@]1(O)CC[C@H]2[C@@H]3CCC4=C(CCC(=O)C4)[C@H]3CC[C@@]21C	-28	13	/
CCn1c(C)nc2cc(C(=O)N/N=C/c3ccc(O)cc3)ccc21	-28	/	/
O=C(NC1CCCCC1)c1sc(N2CCOCC2)nc1-c1ccccc1	-16	/	/
Cc1cc2oc3cc(NCCC4CCCN4C)ccc3c(=O)c2cc1C (centres undefined)	/	68*	+
C=CCOC(=O)C1=C(C)NC(SCC(=O)N(CC)CC)=C(C#N)C1c1ccccc1 (centres undefined)	-24	/	/
CC(=C/C(=O)O)/C=C/c1ccc([N+](=O)[O-])cc1	-12	/	/
COc1ccc(-c2cn3cccnc3n2)cc1NC(=O)c1ccc(Br)o1	-47	22	/
CN(C)c1cccc(C(=O)OCc2cc(=O)oc3cc(O)ccc23)c1	10	59	/
CC1(C)OC(=O)C(=NNc2ccc(Br)cc2)C(=O)O1	-23	/	/
CCOCC(=O)Nc1ccc(-c2cn3cccnc3n2)cc1	-26	106*	+
Cc1ccnc(SCc2cc(=O)c(OC(=O)c3ccc(Cl)c([N+](=O)[O-])c3)co2)n1	-1	/	/
O=C(c1cccn2c(=O)c3ccccc3nc12)N1CCN(Cc2ccc3c(c2)OCO3)CC1	-37	3	/
Nc1ccc2nc(-c3ccccc3)[nH]c2c1	-28	100	/
CN(C(=O)C1CCOC1)c1nnc(-c2ccncc2)s1 (centres undefined)	-32	48*	+
COc1ccc(-c2cc(=NCCC(=O)O)c3cc(C)ccc3o2)cc1	/	/	+
Cc1oc2c(CN3CCCC3)c(O)ccc2c(=O)c1Oc1ccccc1Br	-42	64*	+
O=S(=O)([O-])CCC[n+]1c(SCCCS(=O)(=O)O)sc2ccc(Cl)cc21	-29	/	/
Cc1c(O)c(CN2CCCCC2)cc2c1oc(=O)c1ccccc12	-30	/	/
SMILES	YopH PTP inh	RmlC RmlD mix	RmlCD artifact
Cc1cc(C(=O)OCCO)c(C#N)c(N)n1	2	46*	+
c1csc(-c2nc3nc4ccccc4nc3n2Cc2ccc3c(c2)OCO3)c1	-31	-20	/
COc1ccccc1CCNC(=O)C1CCCO1 (centres undefined)	-22	6	/
Nc1ccc(-c2nc3c(Cl)cc(N)cc3[nH]2)cc1	-47	50*	+
CC(=O)Oc1ccc2ccc(=O)oc2c1	/	+	+
CC1(C)Oc2ccccc2OC1(O)c1ccc2ccccc2n1 (centres undefined)	-10	/	/
CCOC(=O)CC(=O)CSc1nc2ccc(C)cc2cc1C#N	-43	+	+
CCN(CC(=O)Nc1ccc([N+](=O)[O-])cc1OC)CC(=O)NC(C)(C)C	-6	/	/
CN(C(=O)C1CCOC1)c1nnc(-c2ccccn2)s1 (centres undefined)	4	27	/
COc1ccccc1-c1coc2c(CN3CCN(C)CC3)c(O)ccc2c1=O	-47	16	/
CCc1cc2c(CN3CCN(CCO)CC3)cc(=O)oc2cc1O	-26	61*	+
COc1ccc(Cl)cc1CN1CCN(c2nc(C)cc(C)c2C#N)CC1	-47	5	/
CC(=O)Oc1ccc2cc(-c3nc4ccccc4n3C)c(=O)oc2c1	-40	/	+
CCOc1ccc(-c2nnc(Nc3ccc(OC)c(C(=O)N4CCCCC4)c3)c3ccccc23)cc1	-7	/	/
CC1CCc2c(sc3nc(CSc4ncn[nH]4)[nH]c(=O)c23)C1 (centres undefined)	-25	/	/
CC1(C)CC[C@@]23CC[C@]4(C)[C@@](OC2=O)(C3C1)[C@H]1O[C@H]1C1[C@@]2(C)CC[C@H](O)C(C)(C)C2CC[C@]14C (some centres undefined)	/	-10	/
COCCCn1c(=O)/c(=C\c2ccccc2OC(F)F)s/c1=C(/C#N)C(=O)NC(C)C	-16	/	/
CCn1c(/C=N/n2cnnc2)nc2ccccc21	-41	73*	+
O=C(Nc1cccc(-c2cn3cccnc3n2)c1)c1ccc(Br)o1	-17	55*	+
COc1ccc2cc3cc(C(=O)NCC4CCCO4)oc3nc2c1 (centres undefined)	-28	105*	+
COCC(=O)N(C)c1nnc(-c2ccc([N+](=O)[O-])cc2)s1	-19	10	/
CCC(=O)Oc1c(C(=O)CC)cc2c(C)cc(=O)oc2c1C	-25	/	/
Cc1cccc(C(=O)N(C)c2nnc(-c3ccncc3)s2)c1	-29	10	/
N#CC1(C#N)COC23CCCCC2C1(C#N)C(=N)O3 (centres undefined)	18	107*	+
Cc1nc2cc3nc(C(F)(F)F)[nH]c3cc2[nH]1	-28	/	/
SMILES	YopH PTP inh	RmlC RmlD mix	RmlCD artifact
C=CCn1c(SCC(=O)NCc2ccco2)nc2sc3c(c2c1=O)CCCC3	-29	-13	/
CCN(CC)S(=O)(=O)c1ccc(OC)c(NC(=O)CSc2cc(Cl)ccc2Cl)c1	-33	/	/
COC(=O)CSc1nnc(CNC(=O)c2ccccc2OC)n1C	-38	5	/
COc1ccc([C@@]2(O)c3c(ccc(CC=C(C)C)c3O)NC(=O)[C@@H]2OC)cc1	/	5	/
C#CCOCCOCCOCCNc1nc(N2CCN(C(=O)C([C@@H](C)CC)n3cc(C(N)COC(=O)C(F)(F)F)nn3)CC2)nc(N2CCN(C(=O)C([C@@H](C)CC)n3cc(C(N)CC(C)C)nn3)CC2)n1 (some centres undefined)	/	9	/
CC1(C)CC(=O)C(C(C2=C(O)CC(C)(C)CC2=O)c2cccc(O)c2)C(=O)C1 (centres undefined)	-14	-10	/
Cc1nn(-c2ccc(F)cc2)c2sc(C(=O)OC3CCOC3=O)cc12 (centres undefined)	-5	47*	+
COc1ccc2c(c1)-c1ccccc1S(=O)(=O)N2C(C)=O	-22	131*	+
COc1ccc2ccc(=O)oc2c1	-27	-7	/
CCN(CC)c1nc(N)c2c(N)nc3c(c2c1C#N)CC(c1ccccc1)O3 (centres undefined)	-12	-95	/
CSc1cccc(NC(=O)/C=C/c2cccc(Cl)c2)c1	-12	/	/
COc1ccc2nc(-c3ccc(N)cc3)[nH]c2c1	0	24	/
CCCCN1C(=O)Nc2ccccc2S1(=O)=O	-19	/	/
CC1CCC(NC(=O)N(CCCl)N=O)CC1 (centres undefined)	/	6	/
CC1(C)[C@@H](O)CC[C@]2(C)C3C(O)C=C4[C@H]5C[C@@](C)(C(=O)O)CC[C@]5(C)CC[C@]4(C)[C@]3(C)CC[C@@H]12 (some centres undefined)	/	5	/
COC(=O)C1(Cc2ccc(O)c(CC3OC3(C)C)c2)OC(=O)C(O)=C1c1ccc(O)cc1 (centres undefined)	/	6	/
Cc1oc2c(CN3CCOCC3)c(O)ccc2c(=O)c1-c1ccccc1	-48	39*	+
CN(CCO)c1nc(N)c2c(N)nc3c(c2c1C#N)CC(=O)N3C1CCCC1	1	30*	+
CCc1cc(=O)oc2c(CN3CCN(C)CC3)c(O)c(Cl)cc12	8	126*	+
CCOC(=O)Nc1ccc2c(CN3C(=O)NC4(CCCC4)C3=O)cc(=O)oc2c1	-1	74*	+
CCOc1ccc(C(=O)NCc2ccccn2)cc1	-38	-31	/

Assay outcomes: PubChem BioAssay, several laboratories
